Test results reported in PubChem BioAssay.
The source made the active and inactive calls.

Experiments:
Albumin (Bos taurus) = Albumin (Bos taurus) (UniProt P02769); test: compounds binding labelled BSA control protein – biochemical, small-molecule microarray, Alexa647 label, 635/667 nm fluorescence, artefact control for SMM control protein annotation, profiling panel (AID 1118); details: BSA-A647 binding, fluorescence 635 nm, higher = more signal;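 further: score merges 667 nm emission intensity and signal-to-noise per printed compound spot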
Chain of Albumin (Bos taurus) (P02769 whole entry, looked up): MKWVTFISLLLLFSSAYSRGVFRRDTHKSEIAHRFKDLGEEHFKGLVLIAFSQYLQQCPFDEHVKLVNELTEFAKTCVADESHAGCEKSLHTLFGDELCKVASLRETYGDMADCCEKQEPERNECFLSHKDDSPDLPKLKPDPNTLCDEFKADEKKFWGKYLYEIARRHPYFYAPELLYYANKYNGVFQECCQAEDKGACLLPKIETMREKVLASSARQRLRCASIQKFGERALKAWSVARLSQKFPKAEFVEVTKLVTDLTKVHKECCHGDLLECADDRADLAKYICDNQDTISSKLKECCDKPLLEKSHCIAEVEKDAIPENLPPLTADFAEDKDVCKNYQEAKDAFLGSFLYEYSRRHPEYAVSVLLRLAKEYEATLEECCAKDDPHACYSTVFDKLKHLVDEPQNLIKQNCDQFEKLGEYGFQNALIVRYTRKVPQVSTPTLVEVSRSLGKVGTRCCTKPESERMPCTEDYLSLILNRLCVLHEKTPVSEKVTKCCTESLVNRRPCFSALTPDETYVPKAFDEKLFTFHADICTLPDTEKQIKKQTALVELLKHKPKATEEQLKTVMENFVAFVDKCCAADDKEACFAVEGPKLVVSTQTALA

[1] = probe aXIP binding to arrayed compounds – biochemical, NeuroSMM set, 635/667 nm fluorescence, primary screen (AID 1119); details: small-molecule microarray, higher = more signal, called active from +8 up or from −8 down;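 further: probe is the protein aXip251-270 applied at 1 µg/mL to compound-printed slides; binding of probe to printed compounds measured as 667 nm fluorescence plus signal to noise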
[2] = probe aNOTCH3 binding on compound microarray – biochemical, small-molecule microarray, 635/667 nm fluorescence, primary screen (AID 1120); details: higher = more signal;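 further: probe is a biotin-tagged antibody raised against NOTCH3 rather than NOTCH3 protein; score merges spot fluorescence near 667 nm with spot signal to noise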
[3] = probe aNOTCH2 binding on compound microarray – biochemical, small-molecule microarray, 635/667 nm fluorescence, primary screen (AID 1121); details: higher = more signal;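 further: score merges feature fluorescence read at 667 nm with its signal to noise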
[4] = target: Carbonic anhydrase 2 (Homo sapiens) (UniProt P00918); test: compounds binding carbonic anhydrase 2 – biochemical, small-molecule microarray, Alexa647-labelled CAII, profiling panel (AID 1122); details: CAII-A647 binding fluorescence, higher = more signal
[5] = COS7 lysate on small-molecule microarray, probe aHis, 635 nm (AID 1123); details: COS7 cell lysate, fluorescence, higher = more signal;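 further: z-score combines 667nm fluorescence intensity with signal-to-noise per printed compound spot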
[6] = probe aLAP1 signal on lysate-treated microarray – cell lysate, small-molecule microarray, COS7 lysate, primary screen (AID 1124); details: probe aLAP1, fluorescence, higher = more signal;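 further: lysate comes from COS7 cells expressing LAP1 and is applied at 0.3 µg/mL; score merges spot fluorescence near 667 nm with signal-to-noise over triplicate slides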
Sam68 (KHDRBS1) = test: compounds binding KHDRBS1 protein – biochemical, small-molecule microarray, 635 nm fluorescence, primary screen (AID 1125); details: higher = more signal;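 further: score merges 667 nm channel intensity with signal to noise over triplicate slides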
[7] = system: Chordin-like protein 2 (CHRDL2); test: compounds binding chordin-like 2 – biochemical, small-molecule microarray, 635 nm fluorescence, primary screen (AID 1126); details: fluorescence 635 nm, higher = more signal;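 further: printed compound slides probed with Chrdl2 protein at 4 µg/mL for 1 h at 4 C; score merges 667 nm emission intensity with signal to noise over three replicate slides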
[8] = target: Concanavalin-A (Canavalia ensiformis) (UniProt P02866); test: compounds binding concanavalin A lectin – biochemical, small-molecule microarray, Alexa647 label, 635 nm, artefact control for SMM control protein annotation, primary screen (AID 1127); details: ConA-A647 binding fluorescence, higher = more signal;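 further: z combines 667 nm emission intensity with signal-to-noise across three replicate slides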
Chain of Concanavalin-A (Canavalia ensiformis) (P02866 whole entry, looked up): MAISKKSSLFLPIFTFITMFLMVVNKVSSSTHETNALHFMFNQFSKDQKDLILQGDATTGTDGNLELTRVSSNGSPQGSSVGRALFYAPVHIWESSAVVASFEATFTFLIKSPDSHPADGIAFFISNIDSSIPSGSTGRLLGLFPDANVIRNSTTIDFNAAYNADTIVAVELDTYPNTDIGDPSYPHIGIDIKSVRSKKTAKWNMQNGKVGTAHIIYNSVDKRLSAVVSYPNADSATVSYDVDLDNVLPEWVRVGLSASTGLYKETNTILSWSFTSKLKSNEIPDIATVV

[9] = compounds binding Alexa647 anti-His antibody – biochemical, small-molecule microarray, 635 nm fluorescence, artefact control for SMM control protein annotation, primary screen (AID 1128); details: higher = more signal;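 further: score merges feature fluorescence with signal-to-noise for each printed compound spot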
[10] = system: Human papillomavirus type 1a E7 protein (residues 1-88); test: HPV1a E7 small-molecule binders, primary screen, biochemical, small-molecule microarray, residues 1-88, 635 nm (AID 1129); details: small-molecule microarray binding, fluorescence 635 nm; higher = more signal
[11] = target: Focal adhesion kinase 1 (Homo sapiens) (UniProt Q05397); test: PTK2 protein binding on printed compound slides – biochemical, small-molecule microarray, 635/667 nm fluorescence, BSA, DTT, primary screen (AID 1130); details: 635 nm fluorescence, higher = more signal;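 further: composite of spot emission at 667 nm and signal to noise over triplicate slides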
Chain of Focal adhesion kinase 1 (Homo sapiens) (Q05397 whole entry, looked up): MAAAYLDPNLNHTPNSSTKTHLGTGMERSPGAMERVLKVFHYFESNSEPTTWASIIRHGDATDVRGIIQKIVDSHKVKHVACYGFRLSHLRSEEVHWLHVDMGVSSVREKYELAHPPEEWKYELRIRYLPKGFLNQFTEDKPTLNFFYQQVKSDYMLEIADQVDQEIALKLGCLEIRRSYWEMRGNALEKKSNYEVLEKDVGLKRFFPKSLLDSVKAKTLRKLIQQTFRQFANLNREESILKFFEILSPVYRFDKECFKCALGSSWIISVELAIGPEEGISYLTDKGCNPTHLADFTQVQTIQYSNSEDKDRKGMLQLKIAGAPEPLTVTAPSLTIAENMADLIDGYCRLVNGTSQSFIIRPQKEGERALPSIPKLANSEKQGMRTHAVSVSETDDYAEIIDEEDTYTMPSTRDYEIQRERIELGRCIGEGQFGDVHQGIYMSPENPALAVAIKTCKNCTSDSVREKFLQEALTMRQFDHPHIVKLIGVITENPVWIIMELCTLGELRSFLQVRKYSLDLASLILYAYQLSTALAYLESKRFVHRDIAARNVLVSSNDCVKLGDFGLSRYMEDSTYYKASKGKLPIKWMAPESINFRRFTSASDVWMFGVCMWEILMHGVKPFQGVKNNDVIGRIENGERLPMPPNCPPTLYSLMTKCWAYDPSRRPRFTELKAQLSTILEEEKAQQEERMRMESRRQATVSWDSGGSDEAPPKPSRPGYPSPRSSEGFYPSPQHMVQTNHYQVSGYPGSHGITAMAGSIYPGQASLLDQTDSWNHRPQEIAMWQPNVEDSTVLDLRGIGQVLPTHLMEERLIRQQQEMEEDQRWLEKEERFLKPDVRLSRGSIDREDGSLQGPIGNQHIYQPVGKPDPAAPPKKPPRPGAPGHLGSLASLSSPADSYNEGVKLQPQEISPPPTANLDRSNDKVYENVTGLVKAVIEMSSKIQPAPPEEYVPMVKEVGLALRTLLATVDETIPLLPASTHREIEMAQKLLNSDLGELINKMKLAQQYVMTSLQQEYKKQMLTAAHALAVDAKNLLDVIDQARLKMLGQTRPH

[12] = system: Fibrinogen (Alexa647-labelled); test: Alexa647-fibrinogen binding to printed small molecules – biochemical, small-molecule microarray, 635/667 nm fluorescence, artefact control for SMM control-protein annotation, profiling panel (AID 1131); details: fibrinogen-A647 binding fluorescence, higher = more signal;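 further: z-score merges 667 nm fluorescence with per-spot signal-to-noise over triplicate slides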
[13] = target: Follistatin (Homo sapiens) (UniProt P19883); test: FST protein binding to printed compounds – biochemical, small-molecule microarray, 635/667 nm fluorescence, primary screen (AID 1132); details: 635 nm fluorescence, higher = more signal
Chain of Follistatin (Homo sapiens) (P19883 whole entry, looked up): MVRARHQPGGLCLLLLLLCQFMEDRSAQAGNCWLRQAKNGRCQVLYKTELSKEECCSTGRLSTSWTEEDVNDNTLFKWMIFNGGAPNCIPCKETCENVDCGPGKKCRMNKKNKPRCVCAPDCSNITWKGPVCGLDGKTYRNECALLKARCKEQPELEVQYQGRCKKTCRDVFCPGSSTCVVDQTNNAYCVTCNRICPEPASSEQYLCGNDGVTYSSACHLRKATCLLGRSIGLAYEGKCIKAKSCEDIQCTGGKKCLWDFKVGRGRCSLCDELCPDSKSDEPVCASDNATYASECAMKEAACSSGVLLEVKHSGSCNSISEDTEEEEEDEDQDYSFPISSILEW

[14] = target: Fibroblast growth factor 2 (Homo sapiens) (UniProt P09038); test: basic fibroblast growth factor binding to printed compounds – biochemical, small-molecule microarray, 635/667 nm fluorescence, primary screen (AID 1133); details: FGF2, fluorescence 635/667, higher = more signal
Chain of Fibroblast growth factor 2 (Homo sapiens) (P09038 whole entry, looked up): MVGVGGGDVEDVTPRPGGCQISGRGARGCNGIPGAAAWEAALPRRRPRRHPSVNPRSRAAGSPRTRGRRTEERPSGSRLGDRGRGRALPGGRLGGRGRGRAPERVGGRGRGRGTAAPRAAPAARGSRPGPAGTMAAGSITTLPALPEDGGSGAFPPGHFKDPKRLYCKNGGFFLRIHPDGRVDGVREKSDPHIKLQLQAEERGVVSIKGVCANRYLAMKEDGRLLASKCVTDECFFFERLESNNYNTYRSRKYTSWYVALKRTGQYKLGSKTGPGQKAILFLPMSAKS

[15] = JC-1 mitochondrial potential readout, lung cancer cells – cell-based, A549, JC-1 fluorescence, basal, 24 h, 100 nL, profiling panel (AID 1138); details: higher = more signal;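 further: A549 lung adenocarcinoma cells under basal conditions with no added stimulus; test concentration not given here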
Lefty1 = Lefty1 protein binding to printed compounds – biochemical, small-molecule microarray, 635/667 nm fluorescence, primary screen (AID 1139); details: fluorescence 635/667, higher = more signal
[16] = system: wheat germ agglutinin (Triticum aestivum), Alexa647-labelled; test: Alexa647-WGA lectin binding to printed small molecules – biochemical, small-molecule microarray, 635/667 nm fluorescence, artefact control for SMM control-protein annotation, profiling panel (AID 1140); details: WGA-A647 binding, 635 nm fluorescence, higher = more signal;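 further: score merges 667 nm feature emission with signal to noise over triplicate slides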
[17] = target: Luciferin 4-monooxygenase (Photinus pyralis) (UniProt P08659); test: inhibition of purified Photinus pyralis luciferase – biochemical, luminescence, purified enzyme, 2006 set, primary screen (AID 1141); details: purified firefly luciferase, SteadyGlo luminescence, 30 min; higher = more signal, called active from +8 up or from −8 down;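 further: cell-free assay with purified firefly luciferase at 100 ng per well in PBS; test concentration not given here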
Chain of Luciferin 4-monooxygenase (Photinus pyralis) (P08659 whole entry, looked up): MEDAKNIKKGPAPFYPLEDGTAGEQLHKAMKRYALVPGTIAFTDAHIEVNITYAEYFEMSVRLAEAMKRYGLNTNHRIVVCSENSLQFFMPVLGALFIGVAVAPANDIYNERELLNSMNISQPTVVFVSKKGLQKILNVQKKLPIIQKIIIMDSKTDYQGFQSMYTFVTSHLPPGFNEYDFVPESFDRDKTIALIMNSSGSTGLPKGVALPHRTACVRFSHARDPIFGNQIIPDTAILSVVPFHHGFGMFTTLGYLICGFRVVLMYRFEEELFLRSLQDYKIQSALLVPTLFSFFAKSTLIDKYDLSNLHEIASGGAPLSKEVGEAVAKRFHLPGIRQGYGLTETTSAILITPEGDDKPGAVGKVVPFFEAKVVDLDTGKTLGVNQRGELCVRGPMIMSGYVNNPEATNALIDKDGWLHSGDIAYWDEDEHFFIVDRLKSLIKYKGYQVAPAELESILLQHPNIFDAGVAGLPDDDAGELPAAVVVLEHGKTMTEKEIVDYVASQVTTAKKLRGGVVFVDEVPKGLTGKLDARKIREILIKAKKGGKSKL

SMILES | composite z-score (Albumin (Bos taurus)) | composite Z-score [1] | composite z-score [2] | composite z-score [3] | composite z-score [4] | composite z-score [5] | composite z-score [6] | composite z-score (Sam68 (KHDRBS1)) | composite z-score [7] | composite z-score [8] | composite z-score [9] | composite z-score [10] | composite z-score [11] | composite z-score [12] | composite z-score [13] | composite z-score [14] | z-score [15] | composite z-score (Lefty1) | composite z-score [16] | z-score [17]
C=CCN1C(=O)[C@@]2(O[C@@H](CCn3cc(CCO)nn3)[C@H]([Si](C)(C)c3ccc(OC)cc3)[C@H]2C)c2cc(NC(=O)c3ccc(OC)cc3)ccc21 | -0.0754 | -0.444 (inactive) | 0.0676 | 0.443 | 0.156 | 1.36 | 0.493 | 1.15 | 0.808 | 1.08 | 0.309 | 0.812 | 0.129 | 0.323 | 1.14 | 0.645 | 2.77 | 1.02 | 0.922 | -1.51 (inactive)
COCCOC(=O)N1C(=O)[C@@]2(c3cc(C#CCNC(N)=O)ccc31)[C@H](c1ccccc1OCCO)N1[C@H](c3ccccc3)[C@H](c3ccccc3)OC(=O)[C@H]1[C@@H]2C(=O)Nc1nc2ccccc2s1 | 0.598 | 0.564 (inactive) | -0.0391 | -0.0817 | 0.439 | 0.862 | 0.292 | 1.12 | 0.0611 | 1.03 | 0.3 | 0.965 | 0.374 | 0.283 | 1.17 | 0.271 | -2.07 | 0.591 | 1.04 | -1.87 (inactive)
C=CCNC(=O)[C@H]1[C@@H]2C(=O)O[C@@H](c3ccccc3)[C@@H](c3ccccc3)N2[C@@H](c2ccccc2OCCO)[C@]12C(=O)N(C(=O)OCCOC)c1ccc(C#CCCO)cc12 | 0.0097 | 0.433 (inactive) | 0.142 | 0.399 | 0.417 | 1.79 | 0.665 | 1.32 | 1.18 | 1.11 | 1.34 | 1.09 | 1.02 | 0.614 | 1.42 | 1.72 | 1.7 | 0.817 | 0.958 | -1.66 (inactive)
Cc1ccc(N2C(=O)c3ccccc3[C@](C)(C(=O)NCC(F)(F)F)[C@@H]2c2ccc(CO)cc2)nc1 | -1.6 | -0.326 (inactive) | -0.403 | -0.177 | 0.869 | -0.552 | 0.0759 | -1.78 | -1.8 | -1.26 | -1.32 | -1.22 | -0.637 | -1.94 | -1.6 | -0.986 | -0.2 | -2.1 | -0.188 | -0.679 (inactive)
COC(=O)C(CC#Cc1ccc2c(c1)[C@]1(C(=O)N2)[C@H](C(N)=O)[C@H]2C(=O)O[C@H](c3ccccc3)[C@H](c3ccccc3)N2[C@@H]1c1ccc(O)cc1)C(=O)OC | 0.201 | 0.0742 (inactive) | 0.122 | 0.0286 | 0.803 | 1.15 | 0.478 | -0.942 | -1.33 | -1.92 | 0.62 | -0.328 | 0.418 | -1.59 | -0.919 | -0.292 | -1.07 | -0.861 | -0.3 | -1.43 (inactive)
NCCCCCNC(=O)[C@H]1C[C@H]2C(=O)NCC(=O)N2[C@H]1c1ccc(O)cc1 | 1.06 | 0.696 (inactive) | 0.0596 | -0.105 | 0.685 | 1.08 | 0.521 | 1.29 | 1.14 | 1.22 | 2.54 | 1.19 | 0.366 | 0.97 | 1.48 | 1.75 | 0.68 | 1.69 | 1.3 | -1.04 (inactive)
COC(=O)C(CC#Cc1ccc2c(c1)[C@]1(C(=O)N2)[C@H](C(=O)O)[C@H]2C(=O)O[C@H](c3ccccc3)[C@H](c3ccccc3)N2[C@@H]1c1ccc(OCCO)cc1)C(=O)OC | 0.956 | -0.908 (inactive) | 0.123 | -0.0333 | 0.703 | 2.07 | 0.279 | 1.3 | -0.756 | 1.2 | 0.479 | 1.24 | 0.918 | 0.812 | 0.0447 | 0.549 | -0.22 | 0.943 | 1.43 | -4.03 (inactive)
COC(=O)[C@@]1(CCC(=O)OC(C)(C)C)COC(c2ccc(OCCCO)cc2)=N1 | -1.01 | -0.378 (inactive) | -0.239 | -0.147 | 0.558 | 0.214 | 0.993 | -0.724 | -2.22 | -1.8 | -1.22 | -1.66 | -0.15 | -2.51 | -2.21 | -1.64 | -0.122 | -2.55 | -1.57 | -1.4 (inactive)
CC(C)N1C(=O)c2ccccc2[C@@H](C(=O)NCc2ccccc2)[C@@H]1c1ccc(CO)cc1 | -2.18 | 0.335 (inactive) | -0.27 | -0.162 | 0.741 | 1.51 | 0.409 | 0.0504 | -0.184 | -1.07 | -1.36 | 0.369 | 0.427 | -1.22 | 0.815 | 0.82 | 1.64 | -1.28 | -1.51 | -0.886 (inactive)
C=CCC(OC(C)=O)[C@@H]1[C@@H](N(Cc2ccc(-c3ccccc3)cc2)C(=O)c2ccc(-c3ccccc3)cc2)c2cc(OCCCO)ccc2N1C(=O)c1ccc(-c2ccccc2)cc1 (stereo not given in full) | 0.0452 | -0.254 (inactive) | 0.11 | 0.0086 | -0.0914 | 0.57 | -0.0163 | -0.821 | 0.0312 | -0.473 | -0.726 | 0.274 | 0.63 | -0.705 | 0.288 | -0.215 | 2.51 | -0.418 | 0.0316 | -1.15 (inactive)
